# The source made the active and inactive calls. The calls were made as follows: active = hit-call score of the fitted dose curve at least 0.9, where 1 is the maximum; inactive = score below 0.9.
# Read-out: Interleukin-6 (IL6), IL6 (gene 3569)
# Assay: BSK_CASM3C_IL6: BioMAP Diversity Plus: CASM3C Assay for Interleukin-6 (IL6) Biomarker Activity for (AID 2283040)
# Details: primary human coronary artery smooth muscle cells; actives raise or lower the signal
SMILES,outcome,AC50
Cc1c(COC(=O)[C@@H]2[C@H](/C=C(\Cl)C(F)(F)F)C2(C)C)cccc1-c1ccccc1,inactive,–
O=c1n(Cl)c(=O)n(Cl)c(=O)n1Cl,inactive,–
CC1(C)CCC(=Cc2ccc(Cl)cc2)C1(O)Cn1cncn1 (stereo unspecified),inactive,–
COC(=O)N(C(=O)N1CO[C@@]2(C(=O)OC)Cc3cc(Cl)ccc3C2=N1)c1ccc(OC(F)(F)F)cc1,inactive,–
CC1(C)CON(Cc2ccccc2Cl)C1=O,inactive,–
Cn1c(-c2ccccc2)cc(-c2ccccc2)[n+]1C,inactive,–
COC(=O)NC(=S)Nc1ccccc1NC(=S)NC(=O)OC,inactive,–
N#CN=C1SCCN1Cc1ccc(Cl)nc1,inactive,–
CS(=O)(=O)c1cc(C(F)(F)F)ccc1C(=O)c1cnoc1C1CC1,inactive,–
COP(=S)(OC)SCn1nnc2ccccc2c1=O,inactive,–
CCSC(=O)N1CCCCCC1,inactive,–
O=C(O)c1c(Cl)ccc2cc(Cl)cnc12,inactive,–
CCCCOCN(C(=O)CCl)c1c(CC)cccc1CC,–,4.92 µM (active)
CC(C)N1C(=O)c2ccccc2NS1(=O)=O,inactive,–
CCCCC(O)(Cn1cncn1)c1ccc(Cl)cc1Cl (stereo unspecified),inactive,–
COCC(C)N(C(=O)CCl)c1c(C)csc1C (stereo unspecified),inactive,–
CC1(C)C(C=C(Cl)Cl)C1C(=O)OC(C#N)c1cccc(Oc2ccccc2)c1 (stereo unspecified),inactive,–
CCOP(=S)(OCC)Oc1nc(Cl)n(C(C)C)n1,inactive,–

SMILES,outcome,AC50
COP(=O)(OC)O/C(C)=C/C(=O)N(C)C,inactive,–
CCN(CC)c1nc(C)cc(OP(=S)(OC)OC)n1,inactive,–
Cc1cc(C)nc(Nc2ccccc2)n1,inactive,–
O=P(O)(O)CCCl,inactive,–
CC(C)(C)C(=O)C(Oc1ccc(Cl)cc1)n1cncn1 (stereo unspecified),inactive,–
C=C(C)CN(CC)c1c([N+](=O)[O-])cc(C(F)(F)F)cc1[N+](=O)[O-],inactive,–
C=CCOC(=O)C(C)(C)OC(=O)c1cc(-n2c(=O)cc(C(F)(F)F)n(C)c2=O)ccc1Cl,inactive,–
CCN(CC)C(=O)C(C)Oc1cccc2ccccc12 (stereo unspecified),inactive,–
COCc1cnc(C2=NC(C)(C(C)C)C(=O)N2)c(C(=O)O)c1 (stereo unspecified),inactive,–
O=C1C2CC=CCC2C(=O)N1SC(Cl)(Cl)Cl (stereo unspecified),–,30.9 µM (active)
CCCC(=NOCC)C1=C(O)CC(CC(C)SCC)CC1=O (stereo unspecified),inactive,–
CO/N=C(/C1=NOCCO1)c1ccccc1Oc1ncnc(Oc2ccccc2Cl)c1F,inactive,–
CC(C)Oc1cccc(NC(=O)c2ccccc2C(F)(F)F)c1,inactive,–
CC(C)C1(C)N=C(c2ncccc2C(=O)O)NC1=O (stereo unspecified),inactive,–
COCC(=O)N(c1c(C)cccc1C)C(C)C(=O)OC (stereo unspecified),inactive,–
CC(C)N1C(=O)N(c2ccccc2)CSC1=NC(C)(C)C,inactive,–
CCNP(=S)(OC)O/C(C)=C/C(=O)OC(C)C (stereo unspecified),inactive,–
CNC(=O)Oc1cccc2ccccc12,inactive,–

# Reference: PubChem BioAssay (EPA / NIEHS)
